Values joined by “and” are separate entries in the source; they are usually repeats but may differ in a detail not shown here. Equal entries are not always repeated. Results filed as inconclusive are left out. Active and inactive are the calls of the source. How the source made its calls: active means hit-call score of the fitted dose curve at least 0.9, where 1 is the maximum; inconclusive means response in the unintended direction; inactive means score below 0.9.

The term AC50 denotes the concentration at which the activity in the assay is half-maximal.

Assay [1] addresses rat CYP2D1, Cyp2d1 (gene 266684) (UniProt P10633). The assay can be described thus: NVS_ADME_rCYP2D1: NovaScreen (NVS) CYP450-related Enzyme Activity (ADME) Assay for rat CYP2D1 (AID 2283122). In a few lines: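 Rat CYP2D1 enzyme activity measured by fluorescence intensity in a cell-free format, 0.75 h post-dosing, acetonitrile as negative control. Screening at 10 uM in duplicate, with actives followed in concentration series up to 20 uM.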

In assay [2] the target is rat CYP2C12, Cyp2c12 (gene 25011) (UniProt P11510). The assay can be described thus: NVS_ADME_rCYP2C12: NovaScreen (NVS) CYP450-related Enzyme Activity (ADME) Assay for rat CYP2C12 (AID 2283119). The method, then:
NVS_ADME_rCYP2C12 is a biochemical, single-readout assay that uses extracted gene-proteins in a cell-free assay. Measurements were taken 0.5 hour after chemical dosing in a 96-well plate.NVS_ADME_rCYP2C12 is one of one assay component(s) measured or calculated from the NVS_ADME_rCYP2C12 assay. It is designed to make measurements of enzyme activity, a form of enzyme reporter, as detected with fluorescence intensity signals by Fluorescence technology.Data from the assay component NVS_ADME_rCYP2C12 was analyzed into 1 assay endpoint. This assay endpoint, NVS_ADME_rCYP2C12, was analyzed in the positive analysis fitting direction relative to Acetonitrile as the negative control and baseline of activity. Using a type of enzyme reporter, loss-of-signal activity can be used to understand changes in the enzymatic activity as they relate to the gene Cyp2c12. Furthermore, this assay endpoint can be referred to as a primary readout, because this assay has produced multiple assay endpoints where this one serves a enzymatic activity function. To generalize the intended target to other relatable targets, this assay endpoint is annotated to the cyp intended target family, where the subfamily is xenobiotic metabolism.
(§1) Binding assays used specific radioligands (tritiated, iodinated) with non-radioactive competitive displacement ligands in agonist or antagonist protocols (as indicated) and various reference compounds and inhibitors to titrate specific binding to receptors and transporters. Most enzyme assays (CYPs, kinases, phosphatases, proteases, HDACs) used recombinant protein and specific substrates (fluorescence mostly, some colorimetric and radioactive) and inhibitors, followed by a biochemical separation of substrate and product. All assays for the biochemical HTS were initially run in duplicate at a single concentration (10 uM for CYP450 assays and 25 uM for all others). […] Each assay was run with positive and negative controls, and concurrent controls on every plate. The follow-up (secondary) screen tested active chemical-pairs in concentration series, as well as a few additional assays not tested in the primary screen, some selected negative inactives, and several cases re-run in the concentration series for confirmatory purposes.

Assay [3] has as its target human Caspase 10 (CASP10), CASP10 (gene 843) (UniProt Q92851). The assay can be described thus: NVS_ENZ_hCASP10: NovaScreen (NVS) Enzymatic Assay for human Caspase 10 (CASP10) (AID 2283133). The protocol: NVS_ENZ_hCASP10 is a biochemical, single-readout assay that uses extracted gene-proteins from E. coli in a cell-free assay. Measurements were taken 1 hour after chemical dosing in a 96-well plate.NVS_ENZ_hCASP10 is one of one assay component(s) measured or calculated from the NVS_ENZ_hCASP10 assay. It is designed to make measurements of enzyme activity, a form of enzyme reporter, as detected with fluorescence intensity signals by Fluorescence technology.Data from the assay component NVS_ENZ_hCASP10 was analyzed into 1 assay endpoint. This assay endpoint, NVS_ENZ_hCASP10, was analyzed in the positive analysis fitting direction relative to DMSO as the negative control and baseline of activity. Using a type of enzyme reporter, loss-of-signal activity can be used to understand changes in the enzymatic activity as they relate to the gene CASP10. Furthermore, this assay endpoint can be referred to as a primary readout, because this assay has produced multiple assay endpoints where this one serves a enzymatic activity function. To generalize the intended target to other relatable targets, this assay endpoint is annotated to the protease intended target family, where the subfamily is cysteine protease. […]

Assay [4] concerns the target rat CYP2A2, Cyp2a2 (gene 24895) (UniProt P15149). The assay can be described thus: NVS_ADME_rCYP2A2: NovaScreen (NVS) CYP450-related Enzyme Activity (ADME) Assay for rat CYP2A2 (AID 2283116). In a few lines:
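Compounds first tested in duplicate at 10 uM, then in singleton concentration series up to 20 uM when over threshold. Activity of the recombinant enzyme read by fluorescence at 0.2 h, normalised to acetonitrile vehicle.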

The target in assay [5] is rat CYP2D2, Cyp2d26 (gene 25053) (UniProt P10634). The experiment in a line: NVS_ADME_rCYP2D2: NovaScreen (NVS) CYP450-related Enzyme Activity (ADME) Assay for rat CYP2D2 (AID 2283124). In a few lines:
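Single-concentration duplicate testing at 10 uM, followed by concentration-response (top 20 uM) for chemicals passing threshold. Enzyme activity of the recombinant rat isoform measured by fluorescence after 0.75 h, acetonitrile as baseline.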

The next assay has as its system rat CYP2C6, gene 293989. The assay can be described thus: NVS_ADME_rCYP2C6: NovaScreen (NVS) CYP450-related Enzyme Activity (ADME) Assay for rat CYP2C6 (AID 2283120). In a few lines:
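Compounds first tested in duplicate at 10 uM, hits (e.g. 30% inhibition) re-run in singleton dose series to a 20 uM top concentration. Enzyme activity of recombinant rat CYP2C6 measured via fluorescent substrate turnover after 1 h; acetonitrile baseline.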

Assay [6] concerns the target rat CYP2C13, Cyp2c13 (gene 171521) (UniProt P20814). The assay can be described thus: NVS_ADME_rCYP2C13: NovaScreen (NVS) CYP450-related Enzyme Activity (ADME) Assay for rat CYP2C13 (AID 2283121). In a few lines: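 Inhibition is read as decreased fluorescent product formation, referenced to acetonitrile vehicle. Cell-free recombinant rat Cyp2c13 reaction ran 0.75 hour; compounds first at 10 uM in duplicate, then concentration series for actives.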

In assay [7] the target is human Acetylcholinesterase (AChE), ACHE (gene 43) (UniProt P22303). The assay can be described thus: NVS_ENZ_hAChE: NovaScreen (NVS) Enzymatic Assay for human Acetylcholinesterase (AChE) (AID 2283129). The method, then: NVS_ENZ_hAChE is a biochemical, single-readout assay that uses extracted gene-proteins in a cell-free assay. Measurements were taken 0.33 hour after chemical dosing in a 96-well plate.NVS_ENZ_hAChE is one of one assay component(s) measured or calculated from the NVS_ENZ_hAChE assay. It is designed to make measurements of enzyme activity, a form of enzyme reporter, as detected with absorbance signals by Colorimetric technology.Data from the assay component NVS_ENZ_hAChE was analyzed into 1 assay endpoint. This assay endpoint, NVS_ENZ_hAChE, was analyzed in the positive analysis fitting direction relative to DMSO as the negative control and baseline of activity. Using a type of enzyme reporter, loss-of-signal activity can be used to understand changes in the enzymatic activity as they relate to the gene ACHE. Furthermore, this assay endpoint can be referred to as a primary readout, because this assay has produced multiple assay endpoints where this one serves a enzymatic activity function. To generalize the intended target to other relatable targets, this assay endpoint is annotated to the esterase intended target family, where the subfamily is acetylcholinesterase.
as §1

The next assay concerns the target Caspase-1 (Homo sapiens) (UniProt P29466). The experiment in a line: NVS_ENZ_hCASP1: NovaScreen (NVS) Enzymatic Assay for human Caspase 1 (CASP1) (AID 2283132). The protocol: NVS_ENZ_hCASP1 is a biochemical, single-readout assay that uses extracted gene-proteins from E. coli in a cell-free assay. Measurements were taken 1 hour after chemical dosing in a 96-well plate.NVS_ENZ_hCASP1 is one of one assay component(s) measured or calculated from the NVS_ENZ_hCASP1 assay. It is designed to make measurements of enzyme activity, a form of enzyme reporter, as detected with fluorescence intensity signals by Fluorescence technology.Data from the assay component NVS_ENZ_hCASP1 was analyzed into 1 assay endpoint. This assay endpoint, NVS_ENZ_hCASP1, was analyzed in the positive analysis fitting direction relative to DMSO as the negative control and baseline of activity. Using a type of enzyme reporter, loss-of-signal activity can be used to understand changes in the enzymatic activity as they relate to the gene CASP1. Furthermore, this assay endpoint can be referred to as a primary readout, because this assay has produced multiple assay endpoints where this one serves a enzymatic activity function. To generalize the intended target to other relatable targets, this assay endpoint is annotated to the protease intended target family, where the subfamily is cysteine protease.
Binding assays used specific radioligands (tritiated, iodinated) with non-radioactive competitive displacement ligands in agonist or antagonist protocols (as indicated) and various reference compounds and inhibitors to titrate specific binding to receptors and transporters. Most enzyme assays (CYPs, kinases, phosphatases, proteases, HDACs) used recombinant protein and specific substrates (fluorescence mostly, some colorimetric and radioactive) and inhibitors, followed by a biochemical separation of substrate and product. All assays for the biochemical HTS were initially run in duplicate at a single concentration (10 uM for CYP450 assays and 25 uM for all others). Assay-chemical combinations meeting a pre-defined threshold (e.g., 30% inhibition and other criteria defined below) were then run in singleton concentration-response format with maximum concentration of 20 uM for CYPs and 50 uM for all others. Each assay was run with positive and negative controls, and concurrent controls on every plate. The follow-up (secondary) screen tested active chemical-pairs in concentration series, as well as a few additional assays not tested in the primary screen, some selected negative inactives, and several cases re-run in the concentration series for confirmatory purposes.

Assay [8] addresses rat CYP2C11, Cyp2c11 (gene 29277) (UniProt P08683). The assay can be described thus: NVS_ADME_rCYP2C11: NovaScreen (NVS) CYP450-related Enzyme Activity (ADME) Assay for rat CYP2C11 (AID 2283118). In a few lines:
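Screened first at 10 uM in duplicate, hits followed by concentration-response. Recombinant rat enzyme activity monitored by fluorescence 0.33 h post-dosing, normalised to acetonitrile negative control.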

Sequence of rat CYP2D2, Cyp2d26 (gene 25053) (P10634 whole entry, looked up, canonical isoform): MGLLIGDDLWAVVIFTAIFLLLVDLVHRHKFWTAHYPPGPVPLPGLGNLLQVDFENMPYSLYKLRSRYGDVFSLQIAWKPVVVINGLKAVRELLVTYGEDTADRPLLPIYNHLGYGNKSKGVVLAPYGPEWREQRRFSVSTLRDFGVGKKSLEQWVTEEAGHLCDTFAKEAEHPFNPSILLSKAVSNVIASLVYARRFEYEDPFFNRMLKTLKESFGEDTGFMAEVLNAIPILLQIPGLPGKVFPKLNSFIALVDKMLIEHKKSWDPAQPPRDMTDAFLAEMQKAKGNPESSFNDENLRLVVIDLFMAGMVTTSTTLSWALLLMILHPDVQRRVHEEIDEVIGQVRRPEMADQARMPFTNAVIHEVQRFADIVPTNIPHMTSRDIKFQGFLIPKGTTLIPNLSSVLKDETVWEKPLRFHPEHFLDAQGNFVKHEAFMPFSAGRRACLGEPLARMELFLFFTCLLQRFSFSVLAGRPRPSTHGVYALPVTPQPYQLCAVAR
Sequence of rat CYP2C12, Cyp2c12 (gene 25011) (P11510 whole entry, looked up): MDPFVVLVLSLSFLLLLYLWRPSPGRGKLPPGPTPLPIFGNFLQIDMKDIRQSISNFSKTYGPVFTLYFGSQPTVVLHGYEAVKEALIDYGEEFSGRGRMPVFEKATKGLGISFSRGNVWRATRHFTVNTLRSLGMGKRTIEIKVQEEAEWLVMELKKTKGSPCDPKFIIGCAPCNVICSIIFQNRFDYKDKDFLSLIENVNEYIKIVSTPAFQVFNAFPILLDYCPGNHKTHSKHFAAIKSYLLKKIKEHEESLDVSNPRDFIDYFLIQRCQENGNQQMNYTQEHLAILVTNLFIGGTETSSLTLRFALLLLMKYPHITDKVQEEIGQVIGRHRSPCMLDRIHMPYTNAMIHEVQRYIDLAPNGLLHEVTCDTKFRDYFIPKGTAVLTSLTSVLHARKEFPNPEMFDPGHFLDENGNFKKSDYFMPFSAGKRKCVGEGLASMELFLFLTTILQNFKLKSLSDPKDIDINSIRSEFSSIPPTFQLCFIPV
Sequence of rat CYP2A2, Cyp2a2 (gene 24895) (P15149 whole entry, looked up): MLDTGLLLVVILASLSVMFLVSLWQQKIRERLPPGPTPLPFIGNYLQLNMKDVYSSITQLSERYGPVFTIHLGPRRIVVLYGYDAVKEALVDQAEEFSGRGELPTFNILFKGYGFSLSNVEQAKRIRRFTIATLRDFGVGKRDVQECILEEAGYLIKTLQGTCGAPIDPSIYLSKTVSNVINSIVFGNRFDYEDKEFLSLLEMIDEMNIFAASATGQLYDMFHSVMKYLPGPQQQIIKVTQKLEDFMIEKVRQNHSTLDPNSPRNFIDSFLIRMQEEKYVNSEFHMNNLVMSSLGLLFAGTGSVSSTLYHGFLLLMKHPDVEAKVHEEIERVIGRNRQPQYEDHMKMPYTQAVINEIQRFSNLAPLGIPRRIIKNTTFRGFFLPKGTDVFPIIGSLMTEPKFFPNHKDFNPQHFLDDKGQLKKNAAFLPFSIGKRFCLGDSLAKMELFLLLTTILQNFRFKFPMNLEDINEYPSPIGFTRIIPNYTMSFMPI
Sequence of rat CYP2C13, Cyp2c13 (gene 171521) (P20814 whole entry, looked up): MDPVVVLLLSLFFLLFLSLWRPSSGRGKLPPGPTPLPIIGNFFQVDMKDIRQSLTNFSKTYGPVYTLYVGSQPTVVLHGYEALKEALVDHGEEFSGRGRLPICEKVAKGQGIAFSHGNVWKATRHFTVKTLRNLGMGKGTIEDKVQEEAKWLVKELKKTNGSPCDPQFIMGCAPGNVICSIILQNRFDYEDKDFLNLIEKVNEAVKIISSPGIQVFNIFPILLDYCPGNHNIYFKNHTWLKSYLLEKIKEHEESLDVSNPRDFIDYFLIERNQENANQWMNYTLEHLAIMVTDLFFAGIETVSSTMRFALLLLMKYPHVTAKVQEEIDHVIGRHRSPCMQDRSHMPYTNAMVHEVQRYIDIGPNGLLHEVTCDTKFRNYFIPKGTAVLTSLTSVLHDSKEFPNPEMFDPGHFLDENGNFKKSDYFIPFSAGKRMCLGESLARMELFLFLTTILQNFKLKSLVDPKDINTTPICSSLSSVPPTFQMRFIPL
Sequence of rat CYP2C11, Cyp2c11 (gene 29277) (P08683 whole entry, looked up): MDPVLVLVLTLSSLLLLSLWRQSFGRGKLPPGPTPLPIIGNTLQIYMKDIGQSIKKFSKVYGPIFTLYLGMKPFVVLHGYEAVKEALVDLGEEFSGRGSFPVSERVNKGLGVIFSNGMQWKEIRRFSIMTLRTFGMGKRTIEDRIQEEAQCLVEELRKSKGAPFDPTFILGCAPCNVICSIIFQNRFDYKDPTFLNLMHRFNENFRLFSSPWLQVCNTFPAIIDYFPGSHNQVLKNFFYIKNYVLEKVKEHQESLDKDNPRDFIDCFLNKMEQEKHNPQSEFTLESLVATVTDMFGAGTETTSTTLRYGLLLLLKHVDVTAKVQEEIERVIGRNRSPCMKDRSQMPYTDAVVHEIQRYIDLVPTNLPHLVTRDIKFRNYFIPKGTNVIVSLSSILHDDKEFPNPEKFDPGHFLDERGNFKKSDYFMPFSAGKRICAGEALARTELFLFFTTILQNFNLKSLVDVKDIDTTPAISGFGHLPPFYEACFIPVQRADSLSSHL
Sequence of rat CYP2D1, Cyp2d1 (gene 266684) (P10633 whole entry, looked up): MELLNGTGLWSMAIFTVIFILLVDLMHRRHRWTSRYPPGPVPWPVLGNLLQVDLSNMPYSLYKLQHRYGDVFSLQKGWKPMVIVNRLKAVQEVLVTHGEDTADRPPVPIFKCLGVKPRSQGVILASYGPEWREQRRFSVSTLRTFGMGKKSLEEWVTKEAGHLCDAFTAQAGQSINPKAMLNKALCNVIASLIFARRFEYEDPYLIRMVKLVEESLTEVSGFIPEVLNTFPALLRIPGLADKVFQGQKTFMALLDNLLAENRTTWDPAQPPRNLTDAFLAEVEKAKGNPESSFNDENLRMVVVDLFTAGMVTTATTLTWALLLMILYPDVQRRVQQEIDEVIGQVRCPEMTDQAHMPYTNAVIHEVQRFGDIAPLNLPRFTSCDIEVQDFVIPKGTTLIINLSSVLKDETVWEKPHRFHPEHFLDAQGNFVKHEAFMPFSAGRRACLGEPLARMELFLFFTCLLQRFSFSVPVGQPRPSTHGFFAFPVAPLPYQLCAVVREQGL
Sequence of Caspase-1 (Homo sapiens) (P29466 whole entry, looked up): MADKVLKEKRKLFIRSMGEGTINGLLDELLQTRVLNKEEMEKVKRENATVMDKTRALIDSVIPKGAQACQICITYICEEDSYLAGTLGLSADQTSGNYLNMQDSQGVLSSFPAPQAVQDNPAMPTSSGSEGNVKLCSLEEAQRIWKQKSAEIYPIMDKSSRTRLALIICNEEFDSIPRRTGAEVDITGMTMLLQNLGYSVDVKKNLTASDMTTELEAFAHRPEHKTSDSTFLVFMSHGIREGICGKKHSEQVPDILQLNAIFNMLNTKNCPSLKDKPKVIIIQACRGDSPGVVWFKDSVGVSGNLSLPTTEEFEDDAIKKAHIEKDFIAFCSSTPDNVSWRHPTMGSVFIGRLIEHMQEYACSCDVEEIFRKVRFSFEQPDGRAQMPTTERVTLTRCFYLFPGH
Sequence of human Acetylcholinesterase (AChE), ACHE (gene 43) (P22303 whole entry, looked up): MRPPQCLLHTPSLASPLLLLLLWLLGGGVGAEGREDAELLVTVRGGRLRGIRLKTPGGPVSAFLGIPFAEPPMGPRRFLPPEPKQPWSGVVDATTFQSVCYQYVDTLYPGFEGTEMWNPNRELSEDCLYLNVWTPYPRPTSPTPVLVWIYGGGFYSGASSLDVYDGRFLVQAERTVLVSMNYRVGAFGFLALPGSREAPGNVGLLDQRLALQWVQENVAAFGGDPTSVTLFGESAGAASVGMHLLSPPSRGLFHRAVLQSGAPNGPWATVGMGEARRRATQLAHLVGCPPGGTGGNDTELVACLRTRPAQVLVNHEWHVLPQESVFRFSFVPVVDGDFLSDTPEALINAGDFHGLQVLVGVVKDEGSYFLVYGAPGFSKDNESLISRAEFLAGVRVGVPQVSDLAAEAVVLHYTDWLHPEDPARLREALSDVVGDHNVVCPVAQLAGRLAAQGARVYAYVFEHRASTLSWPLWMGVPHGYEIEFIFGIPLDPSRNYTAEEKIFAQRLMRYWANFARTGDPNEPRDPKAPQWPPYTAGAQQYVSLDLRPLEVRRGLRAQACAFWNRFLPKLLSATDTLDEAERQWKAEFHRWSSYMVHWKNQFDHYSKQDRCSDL
Sequence of human Caspase 10 (CASP10), CASP10 (gene 843) (Q92851 whole entry, looked up): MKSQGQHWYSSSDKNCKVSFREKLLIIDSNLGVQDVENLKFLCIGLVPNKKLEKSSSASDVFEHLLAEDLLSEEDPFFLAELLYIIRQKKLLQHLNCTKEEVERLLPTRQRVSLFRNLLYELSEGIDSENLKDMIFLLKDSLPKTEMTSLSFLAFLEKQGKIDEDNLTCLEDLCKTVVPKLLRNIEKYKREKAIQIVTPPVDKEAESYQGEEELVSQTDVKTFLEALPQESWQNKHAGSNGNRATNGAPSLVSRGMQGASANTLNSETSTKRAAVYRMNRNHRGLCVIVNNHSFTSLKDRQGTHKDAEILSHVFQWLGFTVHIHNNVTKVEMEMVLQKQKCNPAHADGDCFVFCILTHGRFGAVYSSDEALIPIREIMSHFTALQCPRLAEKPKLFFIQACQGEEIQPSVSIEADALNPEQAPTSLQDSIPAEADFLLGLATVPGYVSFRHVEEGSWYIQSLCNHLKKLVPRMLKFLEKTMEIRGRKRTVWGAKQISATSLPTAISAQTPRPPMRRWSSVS

Regarding `Nc1cnn(-c2ccccc2)c(=O)c1Cl`, in assay [1], the AC50 is 2.37 µM (active).
Turning to `COC(=O)N(C(=O)N1CO[C@@]2(C(=O)OC)Cc3cc(Cl)ccc3C2=N1)c1ccc(OC(F)(F)F)cc1`, the AC50 in assay [2] was 0.332 µM (active). For the same compound, the call in assay [3] was inactive.
Consider `CCCN(CC)CC1COC2(CCC(C(C)(C)C)CC2)O1` (centres undefined), for which the call in [4] was inactive. Also, in [5], the AC50 is 6.05 µM (active) and 2.09 µM (active).
Take `CCCCOCN(C(=O)CCl)c1c(CC)cccc1CC`: the AC50 in the assay on rat CYP2C6, gene 293989 is 3.34 µM (active); in assay [6], 10 µM (active); in assay [5], 3.35 µM (active).
For the compound `Cc1c(COC(=O)[C@@H]2[C@H](/C=C(\Cl)C(F)(F)F)C2(C)C)cccc1-c1ccccc1`, the outcome in assay [4] was inactive.
With `CCNC(=O)NC(=O)C(C#N)=NOC`, the compound was called inactive in assay [5] and in assay [7].
Turning to `CCC(C)n1c(=O)[nH]c(C)c(Br)c1=O` (centres undefined), the AC50 in assay [1] was 3.93 µM (active). Further, in assay [7], the compound was classed as inactive.
Consider `O=c1n(Cl)c(=O)n(Cl)c(=O)n1Cl`, for which the result with Caspase-1 (Homo sapiens) was inactive.
With `COP(=S)(OC)Oc1ccc([N+](=O)[O-])c(C)c1`, the AC50 in assay [8] is 0.392 µM (active); in assay [2] it was 8.05 µM (active); in the assay on rat CYP2C6, gene 293989, 0.177 µM (active); in assay [6], 10 µM (active); in assay [5], 5.28 µM (active).
As for `CCN(CC)C(=O)C(C)Oc1cccc2ccccc12` (centres undefined), the AC50 in assay [4] was 5890 nM (active); in assay [8], 0.951 µM (active); in the assay with rat CYP2C6, gene 293989, 4.21 µM (active); in assay [5], 6.02 µM (active). Also, the result with Caspase-1 (Homo sapiens) was inactive.
`CCOP(=S)(OCC)Oc1nc(Cl)n(C(C)C)n1`: the AC50 was 0.837 µM (active) with rat CYP2C6, gene 293989 and 5.76 µM (active) in assay [5].
`CC(C)N1C(=O)N(c2ccccc2)CSC1=NC(C)(C)C`: in assay [8], the AC50 is 3.97 µM (active).
As to `CCCCC(C#N)(Cn1cncn1)c1ccc(Cl)cc1` (centres undefined), the AC50 in assay [4] is 238 nM (active); in [8] it was 2.39 µM (active); in assay [2] it was 4.51 µM (active); in assay [6], 4.37 µM (active); in assay [1], 8.64 µM (active); in assay [5] it was 6.44 µM (active).
In the case of `CCN(CC)c1nc(C)cc(OP(=S)(OC)OC)n1`, the AC50 in the assay on rat CYP2C6, gene 293989 was 0.723 µM (active).
Take `CO/N=C(/C1=NOCCO1)c1ccccc1Oc1ncnc(Oc2ccccc2Cl)c1F`: the AC50 in assay [8] is 0.779 µM (active); with rat CYP2C6, gene 293989, 1.74 µM (active).
In the case of `CC(C)(C)C(=O)C(Oc1ccc(Cl)cc1)n1cncn1` (centres undefined), the AC50 was 32 nM (active) and 40.6 nM (active) in [4]; 4.29 µM (active) in assay [8]; 0.246 µM (active) in assay [6]; 6.43 µM (active) in [1]; 5.33 µM (active) and 5.52 µM (active) in [5].
Regarding `CC1(C)CCC(=Cc2ccc(Cl)cc2)C1(O)Cn1cncn1` (centres undefined), the results for the AC50 in assay [4] and in assay [8] were 299 nM (active) and 0.384 µM (active), respectively. Moreover, the call in [5] was inactive.

(Values after PubChem BioAssay (EPA / NIEHS).)
